TDP1 cell noCPT = qHTS for Inhibitors of human tyrosyl-DNA phosphodiesterase 1 (TDP1): qHTS in cells in absence of CPT. DT40 Tdp1-/- hTDP1 cells, no CPT, ATP luminescence, 48 h. Potency, µM (series often up to 46.2 µM), for the others: at the top dose activity change, negative = growth inhibition, hits mostly inhibitors. 420,000 compounds, 15% hits. AID 686978, 2013; also: potency is read from the fitted curve at half-maximal effect; nearly all actives have a fitted effect of over 55% in size
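No-CPT arm: Tdp1-/-;hTDP1 DT40 cells (400/well) plus compounds, incubated ≥48 hr at 37 °C. Readout CellTiter-Glo luminescence.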
Six1-Eya2 inh = qHTS Assay for Inhibitors of the Six1/Eya2 Interaction. activity change, % (concentration not given with the values). AlphaScreen GST-Six1/His-Eya2 binding, biochemical; active compounds read low. 360,000 compounds, 0.56% hits. Homeobox protein SIX1 (Homo sapiens) + Protein phosphatase EYA2 (Homo sapiens), …; in the data active = activity change below about -65%; inconclusive = mostly about -30% to -63%
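Compounds are tested against tagged Six1 and Eya2 proteins bridged by glutathione donor and nickel acceptor beads; after a one-hour incubation at 37 °C without light, AlphaScreen emission is recorded.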
IL-1B inflam inh = qHTS for Inhibitors of Inflammasome Signaling: IL-1-beta AlphaLISA Primary Screen; THP-1 LPS/ATP IL-1B secretion, AlphaLISA, 16 h; active compounds read low; activity change, % at 57.5 µM; 360,000 compounds, 4.7% hits; AID 743279, 2014; in the data active = activity change below about -50%; inconclusive = mostly about -30% to -49%
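THP-1 cells pretreated 1 hr with compounds (up to 57.5 uM final), then stimulated with LPS (250 ng/mL final) plus ATP (1.25 mM final); secreted IL-1B measured by AlphaLISA after 16 hr, decreased signal indicating inhibition.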
TDP1 cell CPT = qHTS for Inhibitors of human tyrosyl-DNA phosphodiesterase 1 (TDP1): qHTS in cells in presence of CPT | chicken DT40 Tdp1-/-;hTDP1 cells + 20 nM CPT, ATP luminescence, 48 h | AID 686979, 2013 | Potency, µM (doses to about 46.2 µM), inactives show at the top dose activity change, negative = growth inhibition, actives largely listed as inhibitors | 420,000 compounds, 12% hits; also: potency is read from the fitted curve at half-maximal effect; nearly all actives have a fitted effect of over 55% in size
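Chicken DT40 Tdp1-/- cells complemented with human TDP1, 400 cells/well, exposed to compounds plus 20 nM camptothecin for at least 48 h at 37 C; viability read as ATP content by CellTiter-Glo luminescence.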
TDP1 inh = qHTS Assay for Inhibitors of Tyrosyl-DNA Phosphodiesterase (TDP1); recombinant TDP1, AlphaScreen DNA substrate cleavage; Potency, µM (doses to about 130 µM), for the others: at the highest dose activity change, negative = inhibition, hits mostly inhibitors; 350,000 compounds, 0.28% hits; also: potency is read from the fitted curve at half-maximal effect; nearly all actives have a fitted effect of over 40% in size
Target sequence (Q9NUW8 whole entry, looked up): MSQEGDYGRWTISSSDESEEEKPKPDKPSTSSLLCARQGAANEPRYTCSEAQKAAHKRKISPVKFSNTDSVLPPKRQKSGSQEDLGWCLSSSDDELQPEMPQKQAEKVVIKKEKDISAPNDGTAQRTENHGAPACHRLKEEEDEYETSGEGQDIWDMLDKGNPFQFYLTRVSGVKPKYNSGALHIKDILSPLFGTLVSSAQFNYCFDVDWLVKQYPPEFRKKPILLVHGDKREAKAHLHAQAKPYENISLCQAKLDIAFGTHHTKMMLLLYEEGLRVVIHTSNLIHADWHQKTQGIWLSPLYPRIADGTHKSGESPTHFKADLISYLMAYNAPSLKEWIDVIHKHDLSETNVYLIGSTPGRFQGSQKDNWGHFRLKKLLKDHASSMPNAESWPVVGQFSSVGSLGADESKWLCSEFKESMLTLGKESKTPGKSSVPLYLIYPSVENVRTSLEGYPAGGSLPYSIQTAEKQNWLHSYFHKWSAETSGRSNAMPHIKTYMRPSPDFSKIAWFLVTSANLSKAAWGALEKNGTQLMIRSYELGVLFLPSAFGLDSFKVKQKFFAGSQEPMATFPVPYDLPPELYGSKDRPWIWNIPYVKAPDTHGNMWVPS
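Here, a 5' biotin and 3' phosphotyrosine-FITC DNA oligonucleotide reports Tdp1 activity: intact substrate bridges AlphaScreen beads, while cleavage leaves a 3' phosphate and drops signal. All incubations at room temperature.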
CtBP-E1A inh = qHTS Assay for Inhibitors of the CtBP/E1A Interaction. CtBP / adenovirus E1A interaction (AlphaScreen). AlphaScreen GST-E1A/His-CtBP binding, 1536-well; active compounds read low. activity change, % (no concentration beside the values). 340,000 compounds, 0.49% hits; in the data active = activity change below about -65%; inconclusive = mostly about -30% to -63%
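Homogeneous bead-based format: GST-tagged E1A captured on glutathione donor beads, His-tagged CtBP on nickel acceptor beads; compounds precede bead addition by 2 h at 37 °C.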
The depositor's hits bear a star; ? = inconclusive; . = not tested or not shown; ! = a repeat was not active; [ ] = remark or other dose. Compounds with a hit are over-represented: about 18% of the library has one in this group of screens. Unless noted, calls follow the shape of the dose curve; as a rule, active = well fitted curve in the direction sought with a large enough effect; inconclusive = small, poorly fitted or top-dose-only effect, or another doubt; inactive = no such curve, though single readings can be large; an effect the other way counts as inactive or inconclusive. % is scaled to controls: 0 for no effect and ±100 for the full control effect.

SMILES	TDP1 cell noCPT	Six1-Eya2 inh	IL-1B inflam inh	TDP1 cell CPT	TDP1 inh	CtBP-E1A inh
CCN(CC(=O)Nc1ccc([N+](=O)[O-])cc1OC)CC(=O)NC(C)(C)C	?	0.0	16.6	-21.7%	0.0%	-2.1
COc1ccc(-c2csc(NC(=O)CSCc3c(C)noc3C)n2)cc1OC	9.2µM*	-14.9	?	?	5.9%	-22.8
CCCc1nc2oc3c(NCC4CCCO4)ncnc3c2c2c1COC(C)(C)C2 (stereo not drawn)	?	1.7	0.0	29.1µM*	7.4%	-0.9
CCOC(=O)c1ccc(NC(=O)c2sc3nc4n(c(=O)c3c2C)CCC4)cc1	18.4µM*	4.7	-51.5*	16.4µM*!	-0.3%	0.0
COc1ccccc1-c1c(C)c(C)nc(N)c1C#N	-7.8%	3.6	8.1	2.6%	2.1%	-0.5
CC(=O)c1ccc(NC(=O)c2sc3nc(N4CCOCC4)c4c(c3c2N)CCCC4)cc1	20.6µM*	6.6	-8.3	?	4.7%	.
O=C(Nc1cccnc1)c1cc(-c2ccccc2)on1	-25.0%	-1.2	21.1	-21.2%	2.2%[56.1 µM]	2.7
Cc1ccc(-n2ncc(C(=O)N3CCN(c4ccccn4)CC3)c2C2CCN(C(=O)OC(C)(C)C)CC2)cc1C	-16.1%	.	.	-10.1%	5.3%	.
CCCCc1c(-c2ccc(OC)cc2)ncn1CCc1ccccc1OC	23.1µM*	-23.2	-113.7*	20.6µM*	.	-0.2
O=C(CC1CC2CCC1C2)NCCc1ccc(Cl)cc1 (stereo not drawn)	-29.4%	2.1	-22.5	?	6.0%	8.6
COCCn1c(=O)c(-c2ccc(Cl)cc2)nc2cnc(N3CCNCC3)nc21	11.6µM*	.	.	6.51µM*	.	.
CC(=O)Nc1ccc(Sc2ccccc2C(=O)Nc2ccc(F)cc2)cn1	18.4µM*	-1.2	22.3	?	2.9%	.
C=CCN=c1sc(C(=O)OC)cc(=O)n1CC=C	-18.7%	2.8	-0.5	14.6µM*	4.0%	-1.4
COc1ccc2[nH]c(C(=O)N3CCNCC3)cc2c1OC	-0.6%	-14.0	12.4	11.4%	.	-8.2
COc1cccc2nc(-c3cccs3)nc(NN3C(=O)C=C(C)C3=O)c12	.	.	.	.	13.2%	.
COc1ccc(C)cc1C1=Nc2ccccc2C1(C)C	-13.7%	6.7	0.0	-5.5%	0.0%	0.8
O=C(C[C@H]1C/C=C\CC[C@@H](Cc2ccc(F)cc2)C(=O)O[C@H](c2ccccc2)CNC1=O)N[C@H](CO)Cc1ccccc1	14.6µM*	1.0	-9.8	18.4µM*	0.2%	1.6
CC(C)(C)[C@H]1C=C(C(=O)N2CCN(Cc3ccc4c(c3)OCO4)CC2)O[C@@H](OCCCCO)C1	-18.5%	-1.6	?	?	3.8%	-0.2
Cc1nn(Cc2ccc(Br)cc2)c(C)c1NC(=O)c1nn(C)cc1Cl	18.4µM*	0.0	-18.0	?	4.4%	-12.7
O=C(NCc1ccco1)c1nc2c(nnn2Cc2ccccc2Cl)c(=O)[nH]1	?	-2.3	2.8	?	7.7%[56.1 µM]	6.2
Cn1c(SCC(=O)N2CCN(c3ccccc3)CC2)nnc1-c1c[nH]c2ccccc12	?	-5.4	-8.8	?	7.8%	-26.9
COc1cc(NC(=S)N2c3ccccc3CC2C)cc(OC)c1 (stereo not drawn)	-11.0%	-5.9	31.1	17.8%	3.2%	3.3
Cc1ccccc1-c1nc(CN2CCC(C(=O)N3CCC(C(N)=O)CC3)CC2)c(C)o1	-0.8%	6.3	-19.4	18.3%	4.3%	3.2
O=C(O)C1C2C=CC(C2)C1C(=O)NCc1ccoc1 (stereo not drawn)	-42.5%	-6.0	32.7	?	-2.1%	8.7
CC(C)Cn1c(SCC(=O)NCc2ccc(Cl)cc2)nnc1-c1cccc(S(=O)(=O)N2CCOCC2)c1	20.6µM*	0.4	-0.9	?	0.0%	0.8
SMILES	TDP1 cell noCPT	Six1-Eya2 inh	IL-1B inflam inh	TDP1 cell CPT	TDP1 inh	CtBP-E1A inh
COc1cc(/C=N/O)cc(Cl)c1OC	-23.8%	3.8	11.4	1.1%	1.9%	10.7
Cc1ccc(C(=O)c2cc(C)sc2NC(=O)CN2CCN(C(=O)c3ccco3)CC2)cc1	18.4µM*	-25.3	-68.7*	?	6.9%	-16.2
CC1=Nc2ccc(C)c3nc(C)cc(c23)N1c1ccc(C)cc1	16.4µM*	10.3	0.0	?	.	-1.7
CC(C)(C)OC(=O)NCCc1nnc(SCC(=O)c2ccc(Cl)cc2)o1	?	0.5	-16.8	23.1µM*	1.1%	-1.7
CN1C2CCC1/C(=C\c1ccc(F)cc1)C(=O)/C2=C/c1ccc(F)cc1	16.4µM*	8.9	-86.9*	20.6µM*	0.0%	-5.4
CC(=O)Nc1cccc(-c2ccnc3c2CC(C)(C(=O)NC(C)C)O3)c1 (stereo not drawn)	-17.5%	7.3	15.1	?	.	0.7
COc1cccc(CNc2nc3cc(-c4cccc(Cl)c4)sc3c(=O)n2C)c1OC	?	4.1	-19.7	?	.	0.5
Cc1ccc(N2Cc3ccccc3C2=O)cc1	?	2.4	3.1	?	.	.
CCC(C)c1ccc(C(CC)NC(=O)C2CCCO2)cc1 (stereo not drawn)	?	1.7	36.8	23.1µM*	.	-3.5
COc1ccccc1OC1=NS(=O)(=O)c2ccccc21	13µM*	11.7	-1.2	20.6µM*	2.1%	4.1
O=C(c1ccccc1)N1CCc2cc(CNS(=O)(=O)c3ccc(Cl)s3)ccc21	16.4µM*	.	.	?	5.4%	.
Cc1cc(CNC(=O)COC(=O)C2CC3CCCC(C2)C3=O)cc(C)c1O (stereo not drawn)	19.2%	3.6	1.4	-4.6%	2.1%	5.3
CCOC(=O)C1=C(c2ccccc2)OC(N)=C(C#N)C1C1CCCCC1 (stereo not drawn)	?	-10.4	13.1	?	4.5%	-0.9
CCCCCCCCN1C(=O)[C@H](CC(=O)NCc2ccccc2)C[C@@]2(C(=O)OC)CCCCC=C12	14.6µM*	-5.9	-82.2*	16.4µM*	.	-7.2

Screening data from PubChem BioAssay.
